Source: PubChem (Buhrlage Lab, Dana-Farber Cancer Institute and Novartis Institutes for BioMedical Research (Cambridge, Mass))
This is a sample that favours compounds with a hit; in the whole collection about 12% have one here.
OTUD3 block = human OTUD3 deubiquitinase inhibition; Q5T2D3; purified OTUD3, Ub-rhodamine fluorescence, 2 h; inhibition, % at 25 µM; 47,000 tested, 0.7% active
USP17 inh = inhibitors of human USP17 deubiquitinase; inhibition, % at 50 µM; 47,000 tested, 6.5% active; purified USP17, Ub-rhodamine cleavage fluorescence, 3 h; A8MUK1
USP28 inh = human USP28 deubiquitinase inhibition | Q96RU2 | purified USP28, Ub-rhodamine cleavage fluorescence, 30 min | inhibition, % at 25 µM | 47,000 tested, 3% active
USP30 inh = human USP30 deubiquitinase inhibition. Q70CQ3. purified USP30, Ub-rhodamine cleavage fluorescence. inhibition, % at 25 µM. 47,000 tested, 5.3% active. AID 1645860
Target sequence (Q70CQ3 whole entry, looked up): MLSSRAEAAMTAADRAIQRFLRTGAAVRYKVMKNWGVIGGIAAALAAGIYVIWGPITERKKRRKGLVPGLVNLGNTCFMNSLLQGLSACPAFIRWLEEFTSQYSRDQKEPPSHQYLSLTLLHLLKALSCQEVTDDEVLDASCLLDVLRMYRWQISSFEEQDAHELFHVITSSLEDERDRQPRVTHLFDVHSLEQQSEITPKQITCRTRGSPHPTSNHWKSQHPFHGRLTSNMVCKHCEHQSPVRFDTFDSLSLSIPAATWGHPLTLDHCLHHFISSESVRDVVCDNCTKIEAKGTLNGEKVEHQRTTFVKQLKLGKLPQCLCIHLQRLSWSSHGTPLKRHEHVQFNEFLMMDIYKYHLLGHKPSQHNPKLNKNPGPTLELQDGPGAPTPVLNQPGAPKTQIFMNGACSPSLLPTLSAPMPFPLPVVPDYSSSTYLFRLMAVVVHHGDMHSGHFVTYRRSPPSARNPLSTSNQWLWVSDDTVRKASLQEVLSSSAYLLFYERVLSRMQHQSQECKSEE
Starred values were filed as active, the others as inactive; i = inactive. No stated cut-off is given here; in the data, active means inhibition above about 30%; inactive means the rest.

SMILES	OTUD3 block	USP17 inh	USP28 inh	USP30 inh
COc1ccc(C2SCC(=O)Nc3c2c(=O)[nH]n3C2CCCCCC2)cc1 (stereo not given)	-5	50*	-3	10
CC1(C)CC(n2[nH]c(=O)c3c2NC(=O)CSC3c2ccc(OCc3ccccc3)cc2)CCO1 (stereo not given)	8	25	26	53*
CN1CCc2nc3sc4c(O)cc(=O)[nH]c4c3cc2C1	2	-12	-4	-18
CCOc1ccc(C2SCC(=O)Nc3c2c(=O)[nH]n3C2CCCCC2)cc1 (stereo not given)	9	14	12	35*
COc1ccc2c(c1)nc(C(F)(F)F)n2C1CCN(Cc2ccc(O)cc2)CC1	-19	-20	-14	-69
O=C(Cc1ccccc1F)N1C[C@@H](O)[C@H](N2CCC(F)(F)CC2)C1	-6	-12	-22	-7
CN(C)[C@H]1C(=O)C(C(N)=O)=C(O)C2(O)C(=O)C3=C(O)c4c(O)cccc4C(C)(O)C3C(O)C12 (stereo not given in full)	-136	-116	-59	i
